Measurements published in publication PMC11062922 (Nature Chemical Biology, 2023).
Where two headings read alike, the source gives them in different places.

What was measured:
Set-up in all cases: species or system human, MV4-11 + K-562 + COLO205 + SK-N-BE2 + OVCAR-8
MAP2K5 = details: read-out: apparent Kd; compound concentrations:100 nM and 1000 nM (sheet 'Samples'); n = 1
RIPK2 = details: read-out: apparent Kd; compound concentrations:100 nM and 1000 nM (sheet 'Samples'); n = 1
PBK = details: read-out: apparent Kd; compound concentrations:100 nM and 1000 nM (sheet 'Samples'); n = 1
PTK6 = details: read-out: apparent Kd; compound concentrations:100 nM and 1000 nM (sheet 'Samples'); n = 1
RIPK3 = details: read-out: apparent Kd; compound concentrations:100 nM and 1000 nM (sheet 'Samples'); n = 1
SIK2 = details: read-out: apparent Kd; compound concentrations:100 nM and 1000 nM (sheet 'Samples'); n = 1
MAP3K12 = details: read-out: apparent Kd; compound concentrations:100 nM and 1000 nM (sheet 'Samples'); n = 1
NUAK1 = details: read-out: apparent Kd; compound concentrations:100 nM and 1000 nM (sheet 'Samples'); n = 1
NUAK2 = details: read-out: apparent Kd; compound concentrations:100 nM and 1000 nM (sheet 'Samples'); n = 1
MAP3K1 = details: read-out: apparent Kd, n = 1
MAP4K5 = details: read-out: apparent Kd; compound concentrations: 100 nM and 1000 nM (sheet 'Samples'), CATDS: 0.32149724662749601; n = 1
PLK1 = details: read-out: apparent Kd, compound concentrations: 100 nM and 1000 nM (sheet 'Samples'), n = 1
SLK = details: read-out: apparent Kd, compound concentrations: 100 nM and 1000 nM (sheet 'Samples'), n = 1
STK10 = details: read-out: apparent Kd, compound concentrations: 100 nM and 1000 nM (sheet 'Samples'), n = 1
PAICS = details: read-out: apparent Kd; compound concentrations:100 nM and 1000 nM (sheet 'Samples'); n = 1
PIK3CG = details: read-out: apparent Kd; compound concentrations:100 nM and 1000 nM (sheet 'Samples'); n = 1
MAP3K6 = details: read-out: apparent Kd; compound concentrations: 100 nM and 1000 nM (sheet 'Samples'), CATDS: 0.469017197153689; n = 1
MAPK11 = details: read-out: apparent Kd, compound concentrations: 100 nM and 1000 nM (sheet 'Samples'), n = 1
MAPK10 = details: read-out: apparent Kd, compound concentrations: 100 nM and 1000 nM (sheet 'Samples'), n = 1
MAPK14 = details: read-out: apparent Kd; compound concentrations: 100 nM and 1000 nM (sheet 'Samples'), CATDS: 0.32550592526208599; n = 1
MAPK8 = details: read-out: apparent Kd; compound concentrations: 100 nM and 1000 nM (sheet 'Samples'), CATDS: 9.0808472598726403E-2; n = 1
MAPK9 = details: read-out: apparent Kd; compound concentrations: 100 nM and 1000 nM (sheet 'Samples'), CATDS: 0.14012416738293099; n = 1
MAPKAPK2 = details: read-out: apparent Kd; compound concentrations: 100 nM and 1000 nM (sheet 'Samples'), CATDS: 0.240899887861172; n = 1
NLK = details: read-out: apparent Kd; compound concentrations: 100 nM and 1000 nM (sheet 'Samples'), CATDS: 0.137200771005723; n = 1
PIP4K2C = details: read-out: apparent Kd; compound concentrations: 100 nM and 1000 nM (sheet 'Samples'), CATDS: 7.7645763885448402E-2; n = 1
MARK4 = details: read-out: apparent Kd; compound concentrations: 100 nM and 1000 nM (sheet 'Samples'), CATDS: 0.22058260458437301; n = 1
PIK3CB = details: read-out: apparent Kd; compound concentrations: 100 nM and 1000 nM (sheet 'Samples'), CATDS: 0.29379902166128602; n = 1
RIOK2 = details: read-out: apparent Kd; compound concentrations: 100 nM and 1000 nM (sheet 'Samples'), CATDS: 0.25235817930049498; n = 1
[1] = compound concentrations:100 nM and 1000 nM (sheet 'Samples')

## CN(C)c1cc2c(Nc3ccc4c(cnn4Cc4ccccc4)c3)ncnc2cn1 [GW282974X]
MAP2K5
  potency estimated from few doses: 1470 nM
RIPK2
  potency estimated from few doses: 989 nM

## CNC(=O)Oc1cc(C)c(/C=C/c2cncc(C(=O)NC)c2)c(C)c1 [GW432441X]
MAP2K5
  potency estimated from few doses: 231 nM
PBK
  potency estimated from few doses: 1680 nM
PTK6
  potency estimated from few doses: 45.3 nM
RIPK2
  potency estimated from few doses: 28.1 nM
RIPK3
  potency estimated from few doses: 399 nM
SIK2
  potency estimated from few doses: 1320 nM

## O=C(Nc1n[nH]c2nc(-c3ccccc3)c(Cl)cc12)C1CC1 [SB-734909]
MAP3K12
  potency estimated from few doses: 1520 nM
NUAK1
  potency estimated from few doses: 1980 nM
NUAK2
  potency estimated from few doses: 1350 nM

## COc1cc2ncn(-c3cc(OCc4ccccc4Cl)c(C(N)=O)s3)c2cc1OC [GW852849X]
MAP3K1; compound concentrations: 100 nM and 1000 nM (sheet 'Samples'), CATDS: 0.14122884829610699
  potency estimated from few doses: 1950 nM
MAP4K5
  potency estimated from few doses: 184 nM
PLK1; CATDS: 0.55429480894525696
  potency estimated from few doses: 68.2 nM
SLK; CATDS: 0.14112272983739199
  potency estimated from few doses: 1960 nM
STK10; CATDS: 0.168955384509856
  potency estimated from few doses: 1000 nM

## C[C@@H](Oc1cc(-n2cnc3cc(-c4ccnc(NCCS(C)(=O)=O)c4)ccc32)sc1C(N)=O)c1ccccc1Cl [GSK907232A]
MAP3K1; compound concentrations: 100 nM and 1000 nM (sheet 'Samples'), CATDS: 0.38790530075406598
  potency estimated from few doses: 80.6 nM
PLK1; CATDS: 0.48589470973507998
  potency estimated from few doses: 53.6 nM
SLK; CATDS: 0.160364449090587
  potency estimated from few doses: 1330 nM
STK10; CATDS: 0.19500034290566101
  potency estimated from few doses: 534 nM

## C[C@@H](Oc1cc(-n2cnc3ccc(-c4ccncc4)cc32)sc1C(N)=O)c1ccccc1Cl [GSK483724A]
MAP3K1; [1]
  potency estimated from few doses: 1840 nM

## C[C@@H](Oc1cc(-n2cnc3ccc(OC4CCN(C)CC4)cc32)sc1C(N)=O)c1ccccc1Cl [GSK579289A]
MAP3K1; [1]
  potency estimated from few doses: 1340 nM
NUAK2
  potency estimated from few doses: 601 nM
PAICS
  potency estimated from few doses: 1760 nM
PIK3CG
  potency estimated from few doses: 1030 nM

## Cl.Nc1c(C(=O)c2cccc(-c3ccncc3)c2)cnn1-c1ccc(F)cc1 [RO1165037-001]
MAP3K6
  potency estimated from few doses: 1810 nM
MAPK11; CATDS: 0.53536571927793597
  potency estimated from few doses: 1390 nM

## CC(C)(O)Cn1c(=O)c(Oc2ccc(F)cc2F)cc2cnc(NC3CCOCC3)nc21 [RO5036558-000]
MAPK10; CATDS: 0.17874550909650799
  potency estimated from few doses: 71.4 nM
MAPK11; CATDS: 7.7724815915961296E-2
  potency estimated from few doses: 1370 nM
MAPK14
  potency estimated from few doses: 24.8 nM
MAPK8
  potency estimated from few doses: 578 nM
MAPK9
  potency estimated from few doses: 127 nM
MAPKAPK2
  potency estimated from few doses: 40.4 nM
NLK
  potency estimated from few doses: 134 nM
PIP4K2C
  potency estimated from few doses: 1380 nM

## COC(=O)Nc1nc2ccc(Sc3ccc(NC(=O)Nc4cc(C(F)(F)F)ccc4F)cc3)cc2[nH]1.O=S(=O)(O)O [GW607049C]
MAPK10; CATDS: 0.243888047714692
  potency estimated from few doses: 1550 nM
MARK4
  potency estimated from few doses: 1930 nM
PIK3CB
  potency estimated from few doses: 1090 nM
RIOK2
  potency estimated from few doses: 1440 nM
